TcdB GH inh – inhibitors of Clostridioides difficile toxin B glycohydrolase; P18177; TcdB glycohydrolase enzymatic assay, plate reader; inhibition, % at 9.99 µM; actives 0.24% (n = 350,000); in the data active = inhibition above about 10%
Target sequence (P18177 whole entry, looked up): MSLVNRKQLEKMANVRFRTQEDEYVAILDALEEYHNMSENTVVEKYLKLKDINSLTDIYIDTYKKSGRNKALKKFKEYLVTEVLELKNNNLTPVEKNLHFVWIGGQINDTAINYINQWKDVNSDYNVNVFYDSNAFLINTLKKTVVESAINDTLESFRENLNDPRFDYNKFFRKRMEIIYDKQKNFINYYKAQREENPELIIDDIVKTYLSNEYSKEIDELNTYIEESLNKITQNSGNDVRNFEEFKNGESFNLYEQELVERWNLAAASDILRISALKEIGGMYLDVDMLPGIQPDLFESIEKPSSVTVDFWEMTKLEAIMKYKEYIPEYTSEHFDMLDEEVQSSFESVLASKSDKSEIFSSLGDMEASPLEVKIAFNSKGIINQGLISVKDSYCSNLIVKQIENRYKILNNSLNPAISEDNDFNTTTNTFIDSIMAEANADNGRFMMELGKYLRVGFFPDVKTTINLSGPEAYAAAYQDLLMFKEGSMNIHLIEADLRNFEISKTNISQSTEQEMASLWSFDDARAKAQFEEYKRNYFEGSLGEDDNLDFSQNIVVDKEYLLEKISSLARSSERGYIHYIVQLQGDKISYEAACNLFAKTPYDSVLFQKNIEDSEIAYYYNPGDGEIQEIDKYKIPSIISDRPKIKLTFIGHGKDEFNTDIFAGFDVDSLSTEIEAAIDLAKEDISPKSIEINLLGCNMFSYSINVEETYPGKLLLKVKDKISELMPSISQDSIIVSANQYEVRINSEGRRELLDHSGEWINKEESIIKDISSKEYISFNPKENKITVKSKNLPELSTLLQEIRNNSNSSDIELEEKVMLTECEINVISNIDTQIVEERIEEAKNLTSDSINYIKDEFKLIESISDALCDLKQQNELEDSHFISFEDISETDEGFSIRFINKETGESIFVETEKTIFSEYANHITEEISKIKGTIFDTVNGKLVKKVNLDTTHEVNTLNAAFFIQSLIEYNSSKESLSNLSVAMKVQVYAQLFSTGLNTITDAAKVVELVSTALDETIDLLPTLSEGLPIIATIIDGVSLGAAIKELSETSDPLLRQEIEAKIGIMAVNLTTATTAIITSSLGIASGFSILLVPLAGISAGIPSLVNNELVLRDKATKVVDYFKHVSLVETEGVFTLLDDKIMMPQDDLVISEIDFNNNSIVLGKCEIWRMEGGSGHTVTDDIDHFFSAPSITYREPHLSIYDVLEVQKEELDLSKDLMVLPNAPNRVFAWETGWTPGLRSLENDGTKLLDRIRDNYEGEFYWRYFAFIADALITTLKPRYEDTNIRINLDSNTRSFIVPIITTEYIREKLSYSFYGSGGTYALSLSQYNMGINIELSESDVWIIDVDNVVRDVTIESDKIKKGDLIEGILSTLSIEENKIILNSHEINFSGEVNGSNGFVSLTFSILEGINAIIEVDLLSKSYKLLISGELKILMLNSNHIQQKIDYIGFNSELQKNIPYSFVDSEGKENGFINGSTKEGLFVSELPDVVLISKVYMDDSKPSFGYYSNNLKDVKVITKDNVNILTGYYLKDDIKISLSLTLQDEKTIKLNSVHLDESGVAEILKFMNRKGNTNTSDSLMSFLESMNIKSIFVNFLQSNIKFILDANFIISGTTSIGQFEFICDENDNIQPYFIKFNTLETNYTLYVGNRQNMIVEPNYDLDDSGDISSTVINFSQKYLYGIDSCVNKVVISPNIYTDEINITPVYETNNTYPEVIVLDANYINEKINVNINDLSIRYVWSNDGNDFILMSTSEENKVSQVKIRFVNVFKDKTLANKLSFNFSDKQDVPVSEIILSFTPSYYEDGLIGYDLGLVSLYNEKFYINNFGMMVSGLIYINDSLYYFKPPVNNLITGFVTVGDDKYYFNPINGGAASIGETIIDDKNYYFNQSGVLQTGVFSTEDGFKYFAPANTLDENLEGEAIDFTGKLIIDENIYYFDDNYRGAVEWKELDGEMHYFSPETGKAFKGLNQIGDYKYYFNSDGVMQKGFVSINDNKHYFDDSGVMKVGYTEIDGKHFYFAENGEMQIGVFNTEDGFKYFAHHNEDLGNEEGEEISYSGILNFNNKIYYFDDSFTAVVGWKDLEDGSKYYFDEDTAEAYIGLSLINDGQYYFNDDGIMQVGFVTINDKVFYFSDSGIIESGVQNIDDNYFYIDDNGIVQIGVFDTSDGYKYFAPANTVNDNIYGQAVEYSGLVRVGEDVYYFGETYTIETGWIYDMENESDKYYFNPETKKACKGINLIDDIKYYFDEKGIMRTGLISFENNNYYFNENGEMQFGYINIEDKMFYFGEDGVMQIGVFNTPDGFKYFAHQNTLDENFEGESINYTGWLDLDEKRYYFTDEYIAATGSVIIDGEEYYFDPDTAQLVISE
FadD28 binding – M. tuberculosis FadD28 bisubstrate binding inhibition. FadD28 bisubstrate probe binding, fluorescence polarization. actives 0.22% (n = 360,000). inhibition, % at 12.5 µM; in the data active = inhibition above about 8.5%, passing the limit was not always enough; inconclusive = no clear call, values can overlap the other calls
BioA inh – inhibitors of Mycobacterium tuberculosis BioA enzyme | purified M. tuberculosis BioA enzyme, plate reader | actives 0.096% (n = 360,000) | inhibition, % at 9.99 µM; in the data active = inhibition above about 40%; inconclusive = no clear call, values can overlap the other calls
Yp Topo-I inh – inhibitors of Yersinia pestis topoisomerase I | Y. pestis Topo-I cleavage product accumulation, plate reader | activity, % at 10 µM | actives 0.064% (n = 360,000) | AID 504884; in the data active = activity above about 50%, passing the limit was not always enough; inconclusive = no clear call, values can overlap the other calls
* marks the source's active call; other numbers are inactive results; ? = inconclusive; / = no result shown. In the library only some 0.47% were active in any assay of this set; here they are far more common.

SMILES | TcdB GH inh | FadD28 binding | BioA inh | Yp Topo-I inh
COc1ccc2c3c(n(C)c2c1)[C@H](CO)N(C(=O)C1CCC1)CC31CN(C(=O)Nc2cccc(F)c2)C1 | 0.9 | / | / | /
CC1=C(C#N)C(c2ccc(O)cc2)C2=C(CCCC2=O)N1 (configuration not stated) | 1.2 | 0.7 | 8.1 | 9.5
Cn1c(=O)[nH]c(=O)c2c1nc(N1CCCCCC1)n2Cc1cccc2ccccc12 | / | -1.1 | / | 63.4*
Cc1ccc(NS(=O)(=O)c2ccc(CCC(=O)NCCO)cc2)cc1 | / | -2.1 | -2.0 | 0.5
Cc1ccc(S(=O)(=O)N2CCCCC2)cc1NC(=O)C1CC1 | -1.1 | -0.1 | 0.9 | -2.0
COc1cc(C(=O)N/C(=C\c2cn(S(=O)(=O)N(C)C)c3ccccc23)C(=O)N2CCCC2)cc(OC)c1OC | 1.9 | 1.4 | -1.5 | 27.8
COc1ccc(NC(=S)N2CCN(C/C=C/c3ccccc3)CC2)cc1 | 0.9 | -1.5 | / | 0.6
S=c1[nH]nc2ccccn12 | 26.5* | 0.4 | -0.9 | 7.2
Cc1ccc(C(=O)CNc2cccc(Cl)c2)cc1 | / | 0.6 | -1.3 | 65.1*
O=P(c1ccccc1)(c1ccccc1)c1nc(-c2ccccc2)oc1N1CCOCC1 | 2.0 | 0.3 | 0.8 | 57.7*
O=c1cc(-c2ccccc2Cl)oc2c(NS(=O)(=O)c3cc(Cl)cc(Cl)c3O)ccc(O)c12 | / | 13.0* | 1.6 | -2.3
Cc1cc(/C=C2\C(=O)NC(=O)N(Cc3ccccc3)C2=O)c(C)n1-c1ccc(Cl)c(C(=O)O)c1 | -2.5 | 16.0* | / | -5.6
O=C(N/N=C/C(Cl)=C\c1ccccc1)c1cnccn1 | / | -0.9 | 45.3* | -7.2
COC(=O)c1ccc(NC(c2ccc(Cl)cc2)P(=O)(OC)OC)cc1 (configuration not stated) | / | 0.2 | / | 8.3
O=C1c2c(O)ccc(O)c2C(=O)c2c(NCCNCCO)ccc(NCCNCCO)c21 | 16.5* | 4.6 | 5.3 | -69.0
CCCCNc1ccc(C(F)(F)F)cc1S(=O)(=O)NCCc1ccc(F)cc1 | 1.5 | -2.5 | -1.1 | -7.1
CC(=O)Nc1ccc(N(C(=O)c2ccco2)C(C(=O)NC2CCCCC2)c2ccccc2)cc1 (configuration not stated) | 0.1 | -1.2 | -0.8 | 4.2
CCN(CC)c1ccc(/C=N/n2nnnc2N)c(O)c1 | / | 0.6 | -0.3 | -1.1
CC(=O)Nc1cccc(/C(C)=N/Nc2ccc(S(=O)(=O)Nc3ccccc3C(=O)O)cc2[N+](=O)[O-])c1 | 1.5 | 18.9* | 10.7 | -14.1
O=C(C[C@@H]1CC[C@H]2[C@@H](COC[C@@H](O)CN2C(=O)c2ccc3c(c2)OCO3)O1)NC1CCC1 | 0.1 | / | 0.2 | /
O=S(=O)(NC1CCCCCCC1)c1ccc(F)cc1 | 12.3* | -4.1 | 1.1 | 8.3
CC1CCC/C(=C\Nc2ccc(C(=O)O)c(O)c2)C1=O (configuration not stated) | 0.2 | 4.3 | / | 0.5
CNC(C)C(=O)NC(C(=O)N1CCCC1C(=O)NNc1ccccc1)C(C)C (configuration not stated) | -2.0 | 0.1 | -0.6 | 1.0
O=C(CC(c1ccccc1)c1ccccc1)Nc1ccc(O)cc1 | 13.4* | -0.7 | -1.7 | -2.1
CC1(C)C(=O)OC(C(=O)c2ccccc2)C(C)(C)C1=O (configuration not stated) | / | -1.9 | 0.4 | 4.4
SMILES | TcdB GH inh | FadD28 binding | BioA inh | Yp Topo-I inh
CCOc1c2ccc(C(=O)NCc3cc(C(F)(F)F)cc(C(F)(F)F)c3)cc2nn1C | -1.0 | -6.0 | -1.7 | 27.2
CCS(=O)(=O)c1ccc2oc(Nc3ccc(OC)cc3)nc2c1 | 8.9 | -3.8 | -0.1 | -14.2
O=C(O)C1C(=O)NCC1c1ccccc1 (configuration not stated) | 23.7* | -4.1 | / | 2.6
CNc1ccc2nc3ccccc3[n+](C)c2c1 | -1.6 | 57.4* | 3.9 | 19.9
C=CCn1c(C)cc(C(=O)COC(=O)CCc2cc(OC)c(OC)c(OC)c2)c1C | 12.5* | -1.7 | -0.7 | 15.7
CN(C)c1ccc(N=Nc2ccc(S(N)(=O)=O)cc2)cc1 | -5.3 | -2.0 | -0.3 | -0.4
Cc1ccc(S(=O)(=O)Oc2ccccc2C=C2C(=O)N(C)C(=O)N(C)C2=O)cc1 | 0.0 | 0.0 | 1.5 | 16.6
Cc1ccc(S(=O)(=O)Nc2ccc(O)c3ccccc23)c(C)c1 | 0.3 | 54.6* | -0.8 | -7.6
COc1ccc(Cc2nnc3n2N=C(c2cc4ccccc4o2)CS3)cc1OC | / | -1.8 | -3.0 | 54.2*
CSC1=NSC2=NC(=O)/C(=C\c3coc4ccccc4c3=O)C(=N)N12 | -1.0 | 5.2 | / | 0.8
CC(C)OCCCNc1ncc2c(n1)CC(c1ccc(N(C)C)cc1)CC2=O (configuration not stated) | / | -0.8 | -2.2 | -3.5
COc1ccc(-c2nc(=S)[nH][nH]2)cc1OC | 8.6 | -3.9 | / | 3.0
NC1=NC[C@H](Cc2ccc(O)cc2)N1CCc1cc(C(F)(F)F)cc(C(F)(F)F)c1 | 10.7* | -2.2 | 4.8 | -9.2
C=C(C)CNC(=S)NNC(=O)c1cc(C)oc1C | / | -0.2 | -2.1 | -0.4
CC1CCN(c2oc(Cc3cccc4ccccc34)nc2C#N)CC1 | / | 2.6 | -0.5 | 54.8*
O=C(c1ccc(NS(=O)(=O)c2ccc(F)cc2)cc1)N1CCN(c2ccccc2O)CC1 | 7.1 | -0.7 | 0.3 | 13.4
O=C(Cc1ccccc1)CC(CC(=O)c1ccccc1)c1ccccc1 (configuration not stated) | 1.7 | -0.6 | -0.9 | 56.2*
COc1ccccc1S(=O)(=O)N1CC[C@H]2[C@H](CO)Nc3ccc(-c4ccccc4)cc3[C@H]21 | 0.1 | / | 9.6 | /
O=C(O)Cc1ccc(N=Nc2c(O)c(C(=O)O)cc3ccccc23)cc1 | -0.6 | 13.6* | 9.1 | -5.3
O=C(Nc1cccc(C(=O)N2CCCC2)c1)c1ccccc1Cl | / | 1.9 | 0.0 | 10.5
O=S(=O)(O)c1cc(O)c2c(O)c(N=Nc3cc(Cl)ccc3O)c(S(=O)(=O)O)cc2c1 | / | ? | 5.2 | 65.0*
CN(C)c1ccc2nc3ccc(=[N+](C)C)cc-3sc2c1 | 7.2 | 1.8 | / | 2.9
CC(=O)NN=C1CCC(c2ccccc2)CC1 (configuration not stated) | / | -0.2 | 0.5 | 4.0
Cc1n[nH]c(C)c1CCC(=O)N/N=C/c1cccc([N+](=O)[O-])c1 | -0.1 | -1.2 | / | 5.5
Cn1c(-c2ccc(F)c(F)c2)cc2onc(-c3ccccc3)c2c1=O | 10.1* | -0.6 | -1.2 | -1.2
COc1cccc(C(=O)OCC(=O)Nc2cc(C)on2)c1OC | 10.0* | -0.1 | -0.9 | -2.7
CC(Sc1nc2ccccc2n1C)C(=O)Nc1ccc(N2CCOCC2)cc1 (configuration not stated) | 12.9* | -2.0 | / | 10.2
O=CN(c1ccccc1)c1ccc2ccccc2c1 | 13.0* | -0.9 | / | 11.7
